# HT1080 IDH1KD tx: qHTS for induction of synthetic lethality in tumor cells producing 2HG: qHTS for the HT-1080-IDH1KD cell line | HT-1080 IDH1 knockdown viability, ATP luminescence, 48 h | Potency, µM (series often up to 46.1 µM), inactives show at the top dose activity, negative = toxicity, actives largely listed as cytotoxic | 360,000 compounds, 2% hits;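 further: 0% = DMSO wells and -100% = cell-free medium wells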
#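 After a 2 h attachment period, IDH1KD HT-1080 cells took pin-transferred compound for 48 h at 37 °C; ATP-based luminescence after 10 min room-temperature reagent incubation reported viability.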
# HT1080-NT tox: qHTS for induction of synthetic lethality in tumor cells producing 2HG: qHTS for the HT-1080-NT fibrosarcoma cell line. HT-1080-NT fibrosarcoma viability, CellTiter-Glo ATP luminescence, 48 h. Potency, µM (series often up to 46.1 µM), inactives show at the highest dose activity, negative = less viability, hits mostly cytotoxic. 360,000 compounds, 1.6% hits;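 further: NT is the 2HG producing partner of a matched IDH1 knockdown line; 0% = DMSO-treated cells and -100% = media-only wells without cells; nearly all actives have a fitted effect of over 55% in size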
#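 HT-1080-NT; 750 cells/well; 5% FBS RPMI; 48 h compound, 37 degrees C; CellTiter-Glo luminescence; curve fitting and curve-class assignment.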
# KB-3-1 cytotox: qHTS assay for MDR1-selective chemotherapeutics: Primary screen using the parental adenocarcinoma cell KB-3-1 | KB-3-1 viability, CellTiter-Glo ATP luminescence, 72 h | Potency, µM (titrated, usually from 46.1 µM), hits mostly cytotoxic | 400,000 compounds, 1.4% hits; further: on the % scale 0 is the no-effect control and ±100 the full control effect; nearly all actives have a fitted effect of over 60% in size
#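 Here the drug-naive KB-3-1 line serves as comparator for MDR sub-line selectivity; cells received compound titrations, 72 h at 37 °C, then CellTiter-Glo readout.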
# MCF10A rereplic: A quantitative high throughput screen for small molecules that induce DNA re-replication in MCF 10a normal breast cells. MCF 10A DNA re-replication, Hoechst nuclear intensity, 48 h. Potency, µM (titrated, usually from 46.1 µM), inactives show at the top dose activity, positive = re-replication, most hits filed as activators. 350,000 compounds, 2.9% hits. AID 624296, 2012; further: % of control where 0% means no effect; nearly all actives have a fitted effect of over 50% in size
# SW480 rereplic: A quantitative high throughput screen for small molecules that induce DNA re-replication in SW480 colon adenocarcinoma cells; SW480 DNA re-replication, Hoechst DNA content imaging, 48 h; Potency, µM (highest dose often 46.1 µM), inactives show top-dose re-replication activation, usual class: activators; 340,000 compounds, 1.8% hits; further: % of control where 0% means no effect; nearly all actives have a fitted effect of over 55% in size
#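 First, 250 cells per well were seeded. Next, compound or vehicle (23 nL) was pinned in, plates sat 48 hr at 37 C. Finally Hoechst was added for 40 min before fluorescence scanning.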
# KB-V1 cytotox: qHTS assay for MDR1-selective chemotherapeutics: Primary screen using the drug-selected MDR subline cells KB-V1; KB-V1 MDR cells viability, CellTiter-Glo, 72 h; Potency, µM (series often up to 46.1 µM), actives largely listed as cytotoxic; 400,000 compounds, 3.4% hits; AID 1347076, 2019; further: on the % scale 0 is the no-effect control and ±100 the full control effect; nearly all actives have a fitted effect of over 60% in size
#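 Readout: CellTiter-Glo luminescence, 10 min after addition. Cells: KB-V1 MDR subline, 72 h at 37 degrees C with compound. Analysis: corrected, normalized data fitted to concentration-effect curves.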
# Starred values were filed as active, the others as inactive; i = inactive; ? = inconclusive; · = not tested or not shown; [ ] = remark or other dose. A selection: hits, their analogues and other compounds. The true share with any hit is near 8%. The call rests on the fitted dose curve; in most records, active means well fitted curve in the direction sought with a large enough effect; inconclusive means small, poorly fitted or top-dose-only effect, or another doubt; inactive means no such curve, though single readings can be large; an effect the other way counts as inactive or inconclusive. Potency means the concentration at half of the fitted maximal effect.
SMILES,HT1080 IDH1KD tx,HT1080-NT tox,KB-3-1 cytotox,MCF10A rereplic,SW480 rereplic,KB-V1 cytotox
CN1CCN2c3ccccc3CC3(C(=O)OC(C)(C)OC3=O)C2C1 (centres undefined),·,·,i,·,·,i
COc1ccccc1-c1noc(-c2ccccc2C(=O)Nc2cccnc2)n1,-2.8%,-7.4%,i,6.5%,0.7%,10.3µM*
CCCCCc1ccc(OCCOCCn2c[n+](C)c3ccccc32)c(CCCCC)c1,?,?,18.4µM*,?,?,i
CCCCN(CCCC)Cc1ccc(C(=O)NNC(=O)Nc2ccccc2)o1,-1.3%,-2.3%,i,5.7%,26.1%,i
CCc1ccc(NC(=O)CSc2nc3ccccc3nc2N2CCCCC2)cc1,4.0%,10.3%,i,10.3µM*,1.8%,?
CC1=NN(C(N)=S)C(=O)C1N=Nc1cccc(Cl)c1 (centres undefined),-19.4%,-14.3%,i,3.6%,-17.0%,i
O=C(CSc1ccc(Cl)cc1)N1CCC(c2nc3ccccc3s2)CC1,-6.8%[9.24 µM],?,?,?,-4.0%,10.3µM*
CC1(C)Cc2c(c(N3CCOCC3)nc3sc4c(NN)ncnc4c23)CS1,?,?,?,23.1µM*,?,?
Cc1ccc(NC(=S)NCc2ccccc2)cc1S(=O)(=O)N1CCCCC1,-7.6%,-10.0%,?,-0.3%,?,13µM*
Cn1c(Cn2nnc3ccccc32)nnc1SCC(=O)N1c2ccccc2CCc2ccccc21,1.8%,1.4%,i,-2.8%,11.4%,?
CCCCc1nn2c(=O)cc(COC(=O)c3cccc(NC(=O)CCc4ccccc4)c3)nc2s1,·,·,i,·,·,i
O=C(CSc1nnc(NC(=O)c2ccco2)s1)NC1CCCCC1,-1.9%,2.1%,i,0.3%,-2.4%,23.1µM*
COc1cc2c(cc1NC(=O)c1ccccc1C)n(C)c(=O)n2C,·,·,i,·,·,i
CCCS(=O)(=O)N1CCCC(c2nc(-c3ccc(OC)cc3)no2)C1 (centres undefined),6.2%,4.6%,i,9.9%,5.8%,13µM*
O=C(Nc1ccc(OC(F)F)cc1)c1nc(SCc2ccccc2F)ncc1Cl,·,·,i,·,·,i
COCCNC(=O)c1cc2c(c(-c3cccc(-c4cc5ccccc5o4)c3)n1)[C@H](CCO)N(S(=O)C(C)(C)C)C2 (some centres undefined),?,?,i,·,·,18.4µM*
Cc1onc(-c2ccccc2Cl)c1C(=O)c1ccccc1,10.2%,6.3%,i,8.9%,-2.4%,i
CC(C)(C)NC(=O)c1ccc2c(c1)N(CC(=O)N1CCN(c3ccc(F)cc3)CC1)C(=O)C(C)(C)O2,4.1%,8.5%,i,3.6%,-7.1%,3.66µM*
CCOC(=O)N1CCN(S(=O)(=O)c2ccc(C(=O)Nc3nc4ccc(F)cc4s3)cc2)CC1,3.0%,1.6%,?,16.4µM*,6.8%,?
Cc1ccc(CNC(=O)c2c3c(nc4ccccc24)C(=O)N(C2CCCCC2)C3)cc1,·,·,i,·,·,i
CC(C)(C)NC(=S)NNC(=O)c1cccc(Br)c1,-1.1%,4.7%,?,-1.7%,2.2%,16.4µM*

# Bioassay records from PubChem BioAssay.
